We go through eight sequences from paper PMC4081100, “A DNA-binding-site landscape and regulatory network analysis for NAC transcription factors in Arabidopsis thaliana”.

Common to all, as to assay: universal protein binding microarray (PBM); transcription factors of Arabidopsis thaliana; high values mean tight binding
What all share (conditions): protein: recombinant; tags: GST; chain copies: 2; dsDNA, one strand shown

The target in one experiment is T1, GST-ANAC092(1-176) (Arabidopsis thaliana, UniProt Q9FKA0 1-176).
T1 sequence: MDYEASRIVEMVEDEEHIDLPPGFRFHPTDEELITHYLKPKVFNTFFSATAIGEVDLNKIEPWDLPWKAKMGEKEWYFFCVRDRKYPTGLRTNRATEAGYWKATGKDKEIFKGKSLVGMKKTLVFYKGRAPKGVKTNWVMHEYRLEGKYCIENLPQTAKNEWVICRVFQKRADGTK
In outline: (§1)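 Binding is expressed as the normalised enrichment score (E-score). Proteins carrying a GST tag, whether NAC-domain, full-length or DNA-binding-domain forms, were induced in cells, and zinc acetate was added for zinc-finger proteins. After purification on glutathione–Sepharose 4B and quantification by A280 or anti-GST western blot, each was applied in duplicate at 200 to 500 nM final to custom all-10-mer Agilent 4 × 180K arrays made double-stranded by primer extension. Gapped and ungapped 8-mers were scored.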

The target in another experiment is T2, GST-ANAC019 NAC domain (Arabidopsis thaliana, UniProt Q9C932 14-162).
T2 sequence: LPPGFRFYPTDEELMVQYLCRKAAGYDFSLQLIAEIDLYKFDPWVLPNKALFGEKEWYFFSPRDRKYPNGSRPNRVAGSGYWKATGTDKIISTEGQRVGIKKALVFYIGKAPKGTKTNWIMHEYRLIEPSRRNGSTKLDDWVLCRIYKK
In outline: as §1

Another experiment addresses T3, GST-ANAC055(1-171) (Arabidopsis thaliana, UniProt Q9LDY8 1-171).
T3 sequence: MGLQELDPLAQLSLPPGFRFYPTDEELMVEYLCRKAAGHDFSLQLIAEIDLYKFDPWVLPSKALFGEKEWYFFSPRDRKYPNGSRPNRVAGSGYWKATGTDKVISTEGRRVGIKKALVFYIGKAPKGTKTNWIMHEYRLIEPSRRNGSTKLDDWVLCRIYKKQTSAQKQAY
In outline:
as §1

In a further experiment the target is T4, GST-ATAF1 NAC domain (Arabidopsis thaliana, UniProt Q39013 7-158).
T4 sequence: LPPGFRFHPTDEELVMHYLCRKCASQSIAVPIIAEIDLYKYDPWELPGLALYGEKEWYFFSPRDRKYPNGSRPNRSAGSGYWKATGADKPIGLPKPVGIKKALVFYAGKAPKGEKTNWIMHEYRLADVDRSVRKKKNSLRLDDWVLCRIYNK
In outline:
as §1

Experiment [1] deals with T5, GST-ANAC092(1-285) full length (Arabidopsis thaliana, UniProt Q9FKA0 1-285).
T5 sequence: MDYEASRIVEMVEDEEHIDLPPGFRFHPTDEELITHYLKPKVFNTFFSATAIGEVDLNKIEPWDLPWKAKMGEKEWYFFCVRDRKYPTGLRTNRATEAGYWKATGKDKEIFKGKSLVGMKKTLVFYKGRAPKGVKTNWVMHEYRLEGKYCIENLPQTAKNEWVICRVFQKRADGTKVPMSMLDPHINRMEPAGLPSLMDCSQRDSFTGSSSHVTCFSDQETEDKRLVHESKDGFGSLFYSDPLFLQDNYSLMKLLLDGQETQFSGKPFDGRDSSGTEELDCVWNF
In outline:
as §1

The target in a further experiment is T6, GST-NAP(1-166) (Arabidopsis thaliana, UniProt O49255 1-166).
T6 sequence: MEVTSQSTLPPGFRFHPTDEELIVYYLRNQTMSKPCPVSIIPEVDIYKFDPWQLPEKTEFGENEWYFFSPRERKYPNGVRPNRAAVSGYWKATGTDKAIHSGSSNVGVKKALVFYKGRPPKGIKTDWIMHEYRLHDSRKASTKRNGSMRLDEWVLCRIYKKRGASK
In outline:
as §1

The target of another experiment is T7, GST-SND1(1-203) (Arabidopsis thaliana, UniProt Q9LPI7 1-203).
T7 sequence: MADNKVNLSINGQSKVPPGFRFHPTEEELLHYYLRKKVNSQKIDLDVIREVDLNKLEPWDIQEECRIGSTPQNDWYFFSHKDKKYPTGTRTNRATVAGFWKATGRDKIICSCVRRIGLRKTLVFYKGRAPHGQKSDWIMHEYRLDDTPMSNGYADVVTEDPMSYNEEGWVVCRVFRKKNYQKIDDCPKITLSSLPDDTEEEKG
In outline: as §1

The target of a further experiment is T8, GST-VND3 NAC domain (Arabidopsis thaliana, UniProt Q9FH59 12-162).
T8 sequence: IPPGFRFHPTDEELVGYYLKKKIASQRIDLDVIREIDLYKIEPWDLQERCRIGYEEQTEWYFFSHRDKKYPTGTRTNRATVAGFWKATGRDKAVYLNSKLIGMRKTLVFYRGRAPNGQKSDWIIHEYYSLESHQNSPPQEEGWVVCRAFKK
In outline: as §1

A further experiment addresses T9, GST-VND7 NAC domain (Arabidopsis thaliana, UniProt Q9C8W9 9-158).
T9 sequence: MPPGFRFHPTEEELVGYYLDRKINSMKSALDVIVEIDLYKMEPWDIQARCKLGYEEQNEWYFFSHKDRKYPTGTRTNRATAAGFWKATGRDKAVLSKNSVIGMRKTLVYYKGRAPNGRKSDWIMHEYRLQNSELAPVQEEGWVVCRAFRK
In outline:
as §1

The target of a further experiment is T10, GST-NST2(1-184) (Arabidopsis thaliana, UniProt Q9M274 1-184).
T10 sequence: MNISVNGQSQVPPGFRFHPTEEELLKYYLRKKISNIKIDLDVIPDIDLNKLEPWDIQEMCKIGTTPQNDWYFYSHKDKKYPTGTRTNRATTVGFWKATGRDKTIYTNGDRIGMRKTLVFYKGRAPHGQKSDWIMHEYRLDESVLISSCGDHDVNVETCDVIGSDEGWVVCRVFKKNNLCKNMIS
In outline: as §1

On to CGACACGC, for which the binding signal in the experiment with GST-ANAC092(1-176) was 0.316 E-score; in the experiment with GST-ANAC019 NAC domain it was 0.246 E-score; with GST-ANAC055(1-171), 0.131 E-score; in the experiment with GST-ATAF1 NAC domain it was 0.188 E-score; in experiment [1], 0.403 E-score; with GST-NAP(1-166), 0.194 E-score. Further, the binding signal with GST-SND1(1-203) turned out to be 0.134 E-score; in the experiment with GST-VND3 NAC domain, 0.138 E-score; in the experiment with GST-VND7 NAC domain it was 0.198 E-score.

As to GTGGCGTA, the binding signal came to 0.439 E-score in the experiment with GST-ANAC092(1-176); 0.148 E-score in the experiment with GST-ANAC019 NAC domain; 0.144 E-score with GST-ANAC055(1-171); 0.235 E-score in the experiment with GST-ATAF1 NAC domain; 0.459 E-score in experiment [1]; 0.0567 E-score in the experiment with GST-NAP(1-166). Also, the binding signal is 0.3 E-score with GST-NST2(1-184), 0.471 E-score with GST-SND1(1-203), 0.138 E-score with GST-VND3 NAC domain and 0.0712 E-score with GST-VND7 NAC domain.

For GTACGCCA, the binding signal came to 0.379 E-score in the experiment with GST-ANAC092(1-176); 0.139 E-score with GST-ANAC019 NAC domain; 0.153 E-score in the experiment with GST-ANAC055(1-171); 0.121 E-score with GST-ATAF1 NAC domain; 0.45 E-score in experiment [1]; 0.0526 E-score in the experiment with GST-NAP(1-166). The binding signal in the experiment with GST-NST2(1-184) amounted to 0.225 E-score; with GST-SND1(1-203), 0.398 E-score; with GST-VND3 NAC domain, 0.07 E-score; with GST-VND7 NAC domain, 0.114 E-score.

On to GCGTGTGA, for which the binding signal with GST-ANAC092(1-176) was 0.374 E-score; with GST-ANAC019 NAC domain it was 0.191 E-score; in the experiment with GST-ANAC055(1-171) it was 0.23 E-score; in the experiment with GST-ATAF1 NAC domain, 0.226 E-score; in experiment [1], 0.419 E-score; with GST-NAP(1-166), 0.145 E-score. Moreover, the binding signal is 0.189 E-score with GST-NST2(1-184), 0.17 E-score with GST-SND1(1-203), 0.14 E-score with GST-VND3 NAC domain and 0.0819 E-score with GST-VND7 NAC domain.

With ACGGCACC, the binding signal with GST-ANAC092(1-176) is 0.406 E-score; in the experiment with GST-ANAC019 NAC domain, 0.425 E-score; with GST-ANAC055(1-171) it was 0.358 E-score; with GST-ATAF1 NAC domain, 0.375 E-score; in [1], 0.452 E-score; in the experiment with GST-NAP(1-166), 0.381 E-score. Further, the binding signal was determined as 0.0937 E-score with GST-NST2(1-184), 0.237 E-score with GST-SND1(1-203), 0.318 E-score with GST-VND3 NAC domain and 0.333 E-score with GST-VND7 NAC domain.

For CACACGTC, the binding signal is 0.33 E-score in the experiment with GST-ANAC092(1-176); 0.214 E-score with GST-ANAC019 NAC domain; 0.221 E-score in the experiment with GST-ANAC055(1-171); 0.248 E-score with GST-ATAF1 NAC domain; 0.405 E-score in experiment [1]; 0.172 E-score with GST-NAP(1-166). The binding signal stood at 0.079 E-score with GST-NST2(1-184), 0.157 E-score with GST-SND1(1-203), 0.199 E-score with GST-VND3 NAC domain and 0.176 E-score in the experiment with GST-VND7 NAC domain.

Turning to ATGGCGTG, the binding signal with GST-ANAC092(1-176) came to 0.443 E-score; with GST-ANAC019 NAC domain it was 0.196 E-score; with GST-ANAC055(1-171), 0.138 E-score; with GST-ATAF1 NAC domain, 0.17 E-score; in experiment [1] it was 0.456 E-score; with GST-NAP(1-166) it was 0.161 E-score. Moreover, the binding signal was 0.227 E-score with GST-NST2(1-184), 0.249 E-score in the experiment with GST-SND1(1-203), 0.151 E-score with GST-VND3 NAC domain and 0.155 E-score in the experiment with GST-VND7 NAC domain.

Take ATACACGC: the binding signal with GST-ANAC092(1-176) came out at 0.39 E-score; with GST-ANAC019 NAC domain it was 0.19 E-score; with GST-ANAC055(1-171), 0.185 E-score; with GST-ATAF1 NAC domain, 0.21 E-score; in experiment [1], 0.423 E-score; in the experiment with GST-NAP(1-166), 0.256 E-score. Further, the binding signal in the experiment with GST-NST2(1-184) worked out at 0.167 E-score; with GST-SND1(1-203), 0.0978 E-score; with GST-VND3 NAC domain, 0.167 E-score; in the experiment with GST-VND7 NAC domain, 0.0693 E-score.
